A short description of assay [1]: blockers of polyQ-driven CASP3 activation – cell-based (AID 1583). Particulars: polyglutamine-induced caspase-3 activation, cell assay; stronger effect = higher value;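 tested at 10 µM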.
Assay [2] can be described thus: yeast 75Q aggregation reduction – 75Q-TubU reporter (AID 1593). Particulars: Yeast 75Q polyglutamine aggregation reporter.
The nature of assay [3]: restoration of touch response, mutant HTT neurons – whole organism, C. elegans mechanosensory neurons, N-terminal huntingtin (AID 1599). Particulars: C. elegans polyQ-huntingtin mechanosensory neurons, stronger effect = higher value.
The nature of assay [4]: blockers of cytochrome c efflux from mitochondria – biochemical, purified mitochondria (AID 1603).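 Also: mouse liver mitochondria challenged with calcium chloride; signal normalized to the plate average as 100%.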 Particulars: stronger effect = lower value.
The nature of assay [5]: polyglutamine aggregate formation blockers (AID 1604). Particulars: polyglutamine-induced protein aggregation inhibition assay; stronger effect = higher value; tested at 2.5 µM.

Several values for one entry are separate records, joined by “and”; a condition that tells them apart may be missing. Equal values may be shown once. For some assays here: Potency and affinity values are given separately.

As a reminder, the inhibition is the change of the read-out against control, counted positive when it falls. For `CC1=C(C(=O)O)N2C(=O)[C@@H](NC(=O)[C@H](N)C3=CCC=CC3)[C@H]2SC1`, the inhibition in assay [1] was -6.99%. The score in assay [2] was 1.49. The rescue above control in assay [3] worked out at 19. Moreover, the cytochrome c release ratio in assay [4] was 0.86. The inhibition of aggregation in assay [5] was found to be 74.7%.
Taken in the same sequence, the figures for `Nc1ccc(S(N)(=O)=O)cc1` were -14.5%, 1.26, 0.93, 1.06 and 81.5%.
Taken in the same sequence, the figures for `Cc1cc(C2CCCCC2)n(O)c(=O)c1` were 60.9%, 0.13, 6.29, 0.91 and 72.2%.
For the molecule `Cc1cccc(N(C)C(=S)Oc2ccc3ccccc3c2)c1`, the inhibition in assay [1] was -3.4%. The molecule further returned a score in assay [2] of -1.43. The molecule also returned a rescue above control in assay [3] of -1.37. For the same molecule, the cytochrome c release ratio in assay [4] was 0.96. In assay [5], the inhibition of aggregation was 57.4%.
Taken in the same sequence, the figures for `NC[C@H](O)c1ccc(O)c(O)c1` were 10.9%, 1.61, -5.19, 1.03 and 44.7%.
For `Nc1ccc(C(=O)O)c(O)c1`, the inhibition in assay [1] was -17.6%. The molecule further came in with a score in assay [2] of 1.08. In addition, the rescue above control in assay [3] was 7.16. Moreover, the cytochrome c release ratio in assay [4] came to 1.48. For the same molecule, the inhibition of aggregation in assay [5] is 88.8%.
`CCN1CCCC(OC(=O)C(c2ccccc2)c2ccccc2)C1` (stereo not given): the inhibition in assay [1] came to 7.55%. Also, the score in assay [2] came to 1.33. Further, the rescue above control in assay [3] was -11.5. The cytochrome c release ratio in assay [4] was determined as 1.06. In addition, in assay [5], the inhibition of aggregation came to 23.6%.
As for `CCCCCCc1ccc(O)cc1O`, the inhibition in assay [1] worked out at 8.69%. In addition, in assay [2], the score worked out at 0. The molecule further registered a rescue above control in assay [3] of -4.19. Moreover, the cytochrome c release ratio in assay [4] came out at 0.54. The inhibition of aggregation in assay [5] was 56.7%.
Consider `CCOC(=O)C(C)(C)Oc1ccc(Cl)cc1`, for which the inhibition in assay [1] is 24.9% and 18.3%. The score in assay [2] is 0.66 and 0.84. In addition, the rescue above control in assay [3] is -9.07 and 5.03. Also, the cytochrome c release ratio in assay [4] was 0.65 and 0.84. The inhibition of aggregation in assay [5] was 70.5% and -5.88%.
Regarding `CCN(CC)CCNC(=O)COc1ccc(OC)cc1`, the inhibition in assay [1] was 62%. This molecule also returned a score in assay [2] of 1.13. The rescue above control in assay [3] was -1.97. Also, the cytochrome c release ratio in assay [4] came to 0.98. Besides, the inhibition of aggregation in assay [5] stood at 72.2%.
Take `C[N+](C)(C)CCCCCC[N+](C)(C)C`: in assay [1], the inhibition turned out to be 1.59%. In addition, the score in assay [2] amounted to 1.14. Further, the rescue above control in assay [3] was -10.3. In assay [4], the cytochrome c release ratio is 0.92. The inhibition of aggregation in assay [5] is 72.2%.
Regarding `CC(=O)Nc1ccc(S(=O)(=O)Nc2ccc([N+](=O)[O-])cc2)cc1`, in assay [1], the inhibition was found to be 15.7%. In assay [2], the score was determined as 1.4. Moreover, the rescue above control in assay [3] is -10.3. In assay [4], the cytochrome c release ratio was 1.02. Further, the inhibition of aggregation in assay [5] came out at 15.7%.
With `Cc1cc(=O)[nH]c(=S)[nH]1`, the inhibition in assay [1] is -32.8%. In assay [2], this molecule yielded a score of 1.08. In assay [3], this molecule yielded a rescue above control of -4.23. The cytochrome c release ratio in assay [4] stood at 0.82. Moreover, the inhibition of aggregation in assay [5] came out at 69.4%.

These data come from PubChem BioAssay.
